Test results as given in PubChem BioAssay AID1626 (SRMLSC, 2009).
Where “and” joins values, the source holds several entries; their conditions need not be identical. Equal entries are not always repeated. Out of some 220,000 compounds screened, about 2,000 (0.91%) were called active. About 2% were inconclusive and are not listed. Only a sample is shown. Results with a measured potency or affinity are listed apart. A number with no mark means an inactive call. No stated cut-off is given here; in the data, inconclusive means inhibition above about 80% without an active follow-up result; inactive means below that; test concentration not stated here.

Experiment: M. tuberculosis H37Rv growth inhibitors, H37Rv strain (AID 1626);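 further: bacteria incubated seven days before Alamar blue readout; 0% = bacteria only wells and 100% = bacteria with antibiotic wells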
Conditions: active compounds read high, concentration not given here

Compound	inhibition
CC(C)(C)c1cc(C(=O)NCC(=O)OCC(=O)c2cccc([N+](=O)[O-])c2)cc(C(C)(C)C)c1	-4.29%
Cc1cccc([N+](=O)[O-])c1NC(=O)CN(Cc1ccccc1)Cc1ccccc1	-0.69%
CN(CCc1ccccn1)c1ncnc2[nH]ncc12	2.15%
COc1cccc2sc(NN)nc12	7.32%
O=C(Nc1nc(-c2cc(Cl)sc2Cl)cs1)c1ccc(Br)s1	1.52%
COc1cccc2sc(Nc3nc(-c4ccncc4)cs3)nc12	1.36%
CC(=O)Nc1ccc(-c2csc(NC(=O)C3CC(=O)N(c4ccc5c(c4)OCCO5)C3)n2)cc1 (centres undefined)	-1.99%
O=C(Nc1nccs1)c1cc(Cl)ccc1[N+](=O)[O-]	3.23%
O=C(NCc1ccccn1)c1ccc(Br)s1	-0.44%
Cc1csc(NC(=O)c2ccc(Cl)cc2[N+](=O)[O-])n1	-4.05%
COc1ccc(-c2csc(NC(=O)C3CC(=O)N(c4ccc5c(c4)OCCO5)C3)n2)cc1 (centres undefined)	28%
Cc1ccc(C(=O)Nc2nc(-c3cc(Cl)sc3Cl)cs2)cc1	3.4%
COc1ccccc1C(=O)Nc1c(C)cc(Br)cc1C	21.1%
CCCN1C(=O)C(O)(CC(=O)c2cccc(OC)c2)c2ccccc21 (centres undefined)	-1.3%
O=C(O)c1ccc(N2C(=O)CC(SC(=NCc3ccc4c(c3)OCO4)Nc3ccccc3)C2=O)cc1 (centres undefined)	1.43%
CCc1ccc(NC(=O)c2cnn(-c3ccccc3)c2C)cc1	1.29%
COc1ccc(-n2c(Cc3cccs3)nnc2SCC(=O)Nc2ccc3c(c2)OCCO3)cc1	-1.02%
COc1ccc(-c2cc(C(=O)NC3CCCC3)no2)cc1OC	9.4%
O=[N+]([O-])c1cccc(-c2nnc(CNC3CC3)o2)c1	1.99%
CC(C)c1ccc(OCC(=O)N2CCCCCC2)c(Br)c1	4.07%
Cc1ccc(NC(=O)C2CC(=O)Nc3nncn32)cc1 (centres undefined)	-5.26%
Cc1c(Cl)cccc1S(=O)(=O)Nc1ccnn1C	-14.5%
O=C(Nc1nc(-c2nc3ccccc3s2)cs1)C1CC1	7.59%
O=C(CCSc1ccccc1)Nc1nccs1	3.44%
O=C(Nc1nccs1)C12CC3CC(C1)CC(C(=O)Nc1nccs1)(C3)C2	1.25%

Compound	inhibition
O=C(CCS(=O)(=O)c1ccccc1)Nc1nc(-c2ccccn2)cs1	73.5%
c1ccc(-c2csc(Nc3cccnc3)n2)nc1	10.1%
O=C(CN1C(=O)CCC1=O)Nc1nc(-c2ccccn2)cs1	2.51%
c1ccc(Nc2nc(-c3ccncc3)cs2)cc1	5.87%
O=C(Nc1ccccn1)C12CC3CC(C1)CC(C(=O)Nc1ccccn1)(C3)C2	-2.92%
O=c1[nH]c(N2CCOCC2)nc2ncn(Cc3ccccc3)c12	-3.03%
COc1ccc(NS(=O)(=O)c2ccc(Cl)c(C(=O)O)c2)cc1S(=O)(=O)N1CCCCC1	-7.19%
O=c1[nH]c(N2CCc3ccccc3C2)nc2c1CCC2	-0.21%
CCOC(=O)N1CCN(c2ccc([N+](=O)[O-])cc2F)CC1C (centres undefined)	9.74%
CCCCn1c(CNC(C)=O)nc2ccccc21	1.64%
COC(=O)c1[nH]c2cc(C)ccc2c1NC(=O)CN1CCN(c2ccccc2OC)CC1	45%
CCC(C)NC(=S)Nc1ccc(F)cc1 (centres undefined)	0.18%
CCc1nnc(NC(=O)C(NC(=O)c2ccccc2Cl)C(C)C)s1 (centres undefined)	3.06%
Cc1csc(NC(=O)C(NC(=O)c2ccccc2F)C(C)C)n1 (centres undefined)	5.45%
CCOC(=O)c1sc(=NC(=O)/C=C/c2ccccc2)n(C)c1C	-0.27%
COc1ccc(/C(N)=N/OC(=O)c2ccc3c(c2)OCO3)cc1	3.21%
O=[N+]([O-])c1cccc(Cl)c1CSc1ccccn1	0.94%
O=[N+]([O-])c1ncn(Cc2ccccc2Cl)n1	3.07%
O=C(CCCn1cnc([N+](=O)[O-])n1)Nc1cccc(Cl)c1Cl	1.24%
O=C(COC(=O)/C=C/c1ccccc1)Nc1cc(C(F)(F)F)ccc1N1CCOCC1	-0.9%
CC(C)N(Cc1cn(C)nc1-c1cccc(Cl)c1)Cc1nccn1C	7.78%
CN1CCC(=NNC(=O)COc2ccc(Cl)cc2)CC1	2.45%
COc1ccccc1OCC(=O)NNc1c2ccccc2nc2ccccc12	-2.19%
Nc1ccc2oc3ccc(N)cc3c(=O)c2c1	3.5%
O=[N+]([O-])c1ccc2c(c1)oc1ccccc12	-1.07%

Compound	inhibition
Cc1cc(NC(=O)c2ccc3c(c2)C(=O)N(CC(C)C)C3=O)no1	1.19%
COc1ccc(-c2noc(CSc3nnc(CCc4ccccc4)n3-c3ccccc3)n2)cc1OC	6.96%
CCOc1ccccc1CNc1ccc(O)cc1	-6.88%
Fc1cccc(COc2ccccc2CNc2ccccc2)c1	15.2%
COc1ccc(-n2nnnc2SCC(=O)Nc2nc3c(s2)CCCC3)cc1	-4.11%
COc1ccc(C(=O)NCCN2C(=O)S/C(=C\c3cccnc3)C2=O)c(OC)c1OC	8.22%
Cc1cccc(OCCCc2c(C)n[nH]c2C)c1	1.52%
Cc1ccccc1OCCCc1c(C)n[nH]c1C	33%
Cc1n[nH]c(C)c1CCCOc1ccccc1	-17.6%
Cc1n[nH]c(C)c1CCOc1ccc(C(C)C)cc1	-3.37%
Cc1n[nH]c(C)c1CCCCOc1ccccc1	-2.76%
Cc1cccc(C)c1OCCCCc1c(C)n[nH]c1C	78.5%
Cc1nc(NC(=O)COC(=O)c2ccc(S(=O)(=O)N3CCc4ccccc4C3)cc2)c(Cl)cc1Cl	-3.47%
COc1cc(NC(=S)N2CCC(C(O)(c3ccccc3)c3ccccc3)CC2)cc(OC)c1	4.64%
COc1ccccc1C(=O)NNC(=O)c1nn(Cc2ccccc2)c(=O)c2ccccc12	2.78%
O=c1cc(CSCc2ccc(Cl)cc2)[nH]c(=O)[nH]1	7.09%
Cc1[nH][nH]c(=O)c1N=Nc1ccc(Cl)cc1	-0.49%
COc1cc2c(cc1NC(=O)CSc1ccccc1)oc1ccccc12	83%
COc1cc2c(cc1NC(=O)CSc1nc3ccc(C)cc3[nH]1)oc1ccccc12	51.1%
COc1ccc(-c2cc(C(F)(F)F)n3nc(C(=O)Nc4c(C)n(C)n(-c5ccccc5)c4=O)cc3n2)cc1	8.28%
CCNc1nc(Cl)nc(NNC(=O)C(C)Oc2ccccc2)n1 (centres undefined)	0.39%
CCN(c1ccc(NC(=O)CN2C(=O)NC3(CCOc4ccccc43)C2=O)cc1)C(C)C (centres undefined)	-1.8%
N#CCSc1nnc(N)s1	8.52%
Nc1c2c(nc3ccn(-c4ccccc4)c(=O)c13)CCCCC2	11.1%
Nc1c2c(nc3ccccc13)CCC2	3.36%

Compound	inhibition
Cc1ccc(CNC(=O)C2CC(c3ccccc3F)=NO2)cc1 (centres undefined)	0.74%
CCOC(=O)CN(C#N)c1nc(C)cc(C)n1	-5.87%
COC(=O)CN(C#N)c1nc(N(C)C)nc(N(C)C)n1	-2.49%
CCCCCCN1CCN(c2ccccc2Cl)CC1	4.25%
O=C(Nc1ccc(F)cc1F)Nc1ccccc1C(=O)NCCN1CCNC1=O	-7.32%
CCOC(=O)c1nc2sc3c(c2c(=O)[nH]1)CCCC3	6.3% and 4.22%
CC(C)CCOCc1nc2sc3c(c2c(=O)[nH]1)CCC(C)C3 (centres undefined)	5.08%
CCOC(=O)N1CCC(NC(=O)CS(=O)Cc2nc(-c3ccc(OC)c(OC)c3)oc2C)CC1 (centres undefined)	1.72%
Cc1cc(N/N=C/c2ccccc2)nc(NCc2ccccc2)n1	7.85%
Cc1ccc(/C=N/Nc2cc(C)nc(NCc3ccccc3)n2)cc1	-1.4%
COc1ccc(Nc2cc(C)nc(NCc3ccccc3)n2)cc1	20.5%
Cc1cc(OC2CCCCC2)nc(NCc2ccccc2)n1	6.25%
CCCCNc1cc(C)nc(NCc2ccccc2)n1	8.03%
Cc1cc(N2CCCCC2)nc(NCc2ccccc2)n1	11.8%
COc1ccc(NC(=O)CCCCn2c(=O)[nH]c3ccccc3c2=O)cc1	-8.84%
CCc1cc(C(=O)N2CCc3c([nH]c4ccccc34)C2c2ccc(OC)cc2F)no1 (centres undefined)	1.56%
CC(=O)OC1c2ccccc2C(=O)N1Cc1ccccc1 (centres undefined)	-4.69%
Fc1ccc(CSc2ncnc3c2oc2ccccc23)cc1	15.6%
Cc1nc(SCC(=O)Nc2ccc(F)cc2)c2oc3ccccc3c2n1	-5.02%
Fc1cccc(CSc2ncnc3c2oc2ccccc23)c1	5.28%
Cc1nc(SCCO)c2oc3ccccc3c2n1	10.1%
CCc1nc2c(c(=O)c3ccccc3n2C)c(=O)n1CCc1ccc(OC)cc1	19.9%
O=C(NCc1nc(-c2ccc(C(F)(F)F)cc2)no1)Nc1ccc(OC(F)(F)F)cc1	-5.05%
O=C(NCc1nc(-c2ccc(C(F)(F)F)cc2)no1)Nc1ccc(F)cc1F	8.4%
